Test system: RAW-Dual (murine macrophage reporter line)
Experiment: viability score (confluency relative to resting cells, overnight) (fraction); higher = more viable, active = viable (0.7 or more)
Conditions: modulator concentration 10 µM
In short: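 Overnight exposure to 10 μM final compound was carried out on RAW-Dual macrophages in 384-well plates. IncuCyte software generated two confluency masks over all wells imaged with IncuCyte. The viability score gives confluency in relation to resting cells. A compound met the cutoff if each mask exceeded 70% of resting cells.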

SMILES	viability score
Cl.Fc1ccc(C2CCNCC2COc2ccc3c(c2)OCO3)cc1 (stereo not given)	0.968 (active)
O=C(O[C@@H]1C[C@@H]2C[C@@H]3C[C@H](C1)N2CC3=O)c1c[nH]c2ccccc12 [Prestw-1510]	1 (active)
Cc1ccc(S(=O)(=O)NC(=O)NN2CC3CCCC3C2)cc1 (stereo not given)	0.987 (active)
Cl.O[C@@H](c1cc(C(F)(F)F)nc2c(C(F)(F)F)cccc12)[C@H]1CCCCN1	0.137 (inactive)
COc1ccc(N2C(=O)C(=Cc3ccc([N+](=O)[O-])s3)SC2=S)cc1	0.9 (active)
N=C(N)Nc1ccc(Cl)cc1	0.991 (active)
O=C(O)c1ccc(NCn2nnc3ccccc32)cc1	1 (active)
Cc1ccc(C=C2Oc3c(ccc(O)c3CN3CCN(CCO)CC3)C2=O)cc1	1.02 (active)
Clc1cccc(OCCCOc2cccc3cccnc23)c1	0.818 (active)
COc1ccc2c(C)nc(Nc3nc(C)cc(-c4ccccc4)n3)nc2c1	1.03 (active)
CC12CC3(C)CC(C)(C1)CC(C(=O)NC(C)(C)CO)(C2)C3	1 (active)
c1ccc(CN2CCN(c3cc(-c4cccnc4)n[nH]3)CC2)cc1	0.98 (active)
CC(O)(CNC(=O)CSc1ccc(F)cc1)c1ccc(-c2ccccc2)cc1 (stereo not given)	0.992 (active)
CCC(=O)Nc1ccc(S(=O)(=O)NCC2CCN(c3ncc(F)cn3)CC2)c(C)c1	0.986 (active)
Cc1cc(C)n(CCC(=O)N2CCc3nc4ccc(F)cn4c(=O)c3C2)n1	1 (active)
Cc1ccc(C2C=C(c3ccccc3)Nc3ncnn32)cc1 (stereo not given)	0.982 (active)
Nc1nc(=O)n([C@@H]2CS[C@H](CO)O2)cc1F	1 (active)
COc1cc(C(=O)O)ccc1NC(=O)[C@@H]1N[C@@H](CC(C)(C)C)[C@](C#N)(c2ccc(Cl)cc2F)[C@H]1c1cccc(Cl)c1F	0.122 (inactive)
CC(=O)N1CCN=C1SCc1cccc(C(F)(F)F)c1	0.99 (active)
Cc1ccc(-n2c(C)cc(C=NNC(=O)CN3CCOCC3)c2C)c(C)c1	1 (active)

SMILES	viability score
N#Cc1cc(OC2CCSC2)nc2ccccc12 (stereo not given)	1 (active)
CCCCC1=NC2(CCCC2)C(=O)N1Cc1ccc(-c2ccccc2-c2nnn[nH]2)cc1 [Prestw-1736]	1 (active)
O=c1[nH]c(=O)n([C@H]2C[C@H](O)[C@@H](CO)O2)cc1I	0.998 (active)
COc1cc2c(cc1OC)C1Cc3ccc(OC)c(OC)c3CN1CC2 (stereo not given)	1 (active)
O=C(O)C=Cc1ccc(S(=O)(=O)NCc2cccnc2)cc1	1.01 (active)
COc1ccc(CNC2CCCc3ccccc32)c(OC)c1C (stereo not given)	0.192 (inactive)
Cc1ccc(-n2nc(C(C)(C)C)cc2NC(=O)NCc2cc(F)ccc2Oc2ccc3c(cnn3CCO)c2)cc1	1.01 (active)
C1=C(c2ccccc2)Nc2nnnn2C1c1ccccc1 (stereo not given)	1.01 (active)
CNc1ccc([N+](=O)[O-])cc1-n1cnc(-c2ccc([N+](=O)[O-])cc2)c1	1.02 (active)
CC(C)(C(=O)O)c1ccc(C(O)CCCN2CCC(C(O)(c3ccccc3)c3ccccc3)CC2)cc1.Cl (stereo not given)	0.983 (active)
CN1CCN(C(=O)CN2C(=O)c3cccc4cccc(c34)C2=O)CC1	1.01 (active)
Cc1cn([C@H]2C=C[C@@H](CO)O2)c(=O)[nH]c1=O [Prestw-1279]	0.998 (active)
CC1(C)CC(=O)c2sc(NC(=O)c3ccccc3)nc2C1	1 (active)
COC(=O)C1=CN(C2CC2)C=C(C(=O)OC)C1c1ccccc1Cl	1 (active)
CC1CC(C)CN(S(=O)(=O)CCCOc2ccc3c(c2)OCO3)C1 (stereo not given)	0.956 (active)
NC(=O)c1cn(Cc2c(F)cccc2F)nn1	0.999 (active)
CCOC(=O)c1sc(NN=Cc2cccc(Cl)c2)nc1C	1.01 (active)
COc1cc2c(Oc3ccc4[nH]c(C)cc4c3F)ncnc2cc1OCCCN1CCCC1	1 (active)
CCCc1nn(C)c2c(=O)[nH]c(-c3cc(S(=O)(=O)N4CCN(C)CC4)ccc3OCC)nc12	0.986 (active)
CC(C(=O)O)c1ccc(C(=O)c2cccs2)cc1 (stereo not given)	1.01 (active)
